ST2 inh: inhibitors of human ST2 (IL1RL1) binding to IL-33, primary screen, biochemical, AlphaLISA; inhibition, % for hits at 17 µM; 78,000 compounds, 2.3% hits; AlphaLISA ST2-Fc/biotin-IL-33 interaction, 1 h; in the data active = inhibition above about 30%
Target sequence (Q01638 whole entry, looked up): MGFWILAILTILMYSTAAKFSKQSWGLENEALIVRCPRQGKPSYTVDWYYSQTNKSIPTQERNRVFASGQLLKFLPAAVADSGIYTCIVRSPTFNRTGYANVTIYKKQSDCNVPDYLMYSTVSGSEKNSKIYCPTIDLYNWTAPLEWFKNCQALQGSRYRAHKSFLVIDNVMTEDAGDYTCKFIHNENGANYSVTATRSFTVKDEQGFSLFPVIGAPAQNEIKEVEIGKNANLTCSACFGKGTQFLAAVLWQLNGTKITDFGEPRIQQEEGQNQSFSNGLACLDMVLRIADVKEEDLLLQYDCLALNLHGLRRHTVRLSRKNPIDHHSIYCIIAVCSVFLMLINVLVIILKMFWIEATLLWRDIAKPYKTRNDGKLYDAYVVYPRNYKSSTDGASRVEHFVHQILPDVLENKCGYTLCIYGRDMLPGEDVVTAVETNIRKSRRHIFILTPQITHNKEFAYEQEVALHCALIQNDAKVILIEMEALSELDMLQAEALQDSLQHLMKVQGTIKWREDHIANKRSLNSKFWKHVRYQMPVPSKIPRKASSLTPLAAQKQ
Starred values were filed as active, the others as inactive; i = inactive. This is one part of a sample in which hits are shown more often than they occur.

SMILES	ST2 inh
CCOC(=O)C1=C(C)NC2=C(C(=O)c3ccccc32)C1c1ccc(C)cc1 (configuration not stated)	i
COc1ccc(C2=NN3C(C2)c2ccccc2OC3c2ccco2)cc1 (configuration not stated)	i
COc1ccc(C2SCCN2S(=O)(=O)c2ccc(C)cc2)cc1[N+](=O)[O-] (configuration not stated)	i
C=CCn1c(-c2ccccc2)csc1=Nc1cccc([N+](=O)[O-])c1	59.0%*
COc1cccc(NC(=O)CN(c2ccc(Cl)c(Cl)c2)S(C)(=O)=O)c1	96.0%*
CC(C)(C)c1ccc(C(=O)Nc2ccc(S(=O)(=O)N3CCCC3)cc2)cc1	i
Cc1cccc(Nc2nnc(Cc3ccccc3)c(=O)[nH]2)c1C	i
Cn1c(CNc2ccccc2)cc(=O)n(C)c1=O	i
CC(C)CC1(CO)CCCN(C(=O)c2cccc3cnccc23)C1 (configuration not stated)	i
Cc1cc2c(cc1[N+](=O)[O-])-c1ncccc1C2=Nc1ccccc1	32.0%*
O=C1N/C(=C\c2ccc(Cl)cc2)C(=O)N1Cc1ccc(Cl)cc1	i
Cc1nn(-c2ccccc2)c2c1C(c1ccncc1)C(C#N)=C(N)O2 (configuration not stated)	38.0%*
COc1ccc(-n2ncc3c(N4CCC(Cc5ccccc5)CC4)ncnc32)cc1	i
CCOC(=O)c1c(C)oc2ccc(OC(=O)CC)cc12	i
CCOC(=O)c1c(C)oc2ccc(OCc3ccccc3C)cc12	i
CCCS(=O)(=O)N1CCC(C(=O)NCc2ccccn2)CC1	i
COc1ccccc1/C=C/C1=NC(=C\c2ccccc2[N+](=O)[O-])/C(=O)O1	i
CC(C)=CCN1CCC(CCC(=O)Nc2cccc(C)c2)CC1	i
COC(=O)C1=C(C)NC2=C(C(=O)CC(C)(C)C2)C1c1coc2ccccc2c1=O (configuration not stated)	i
Cc1ccc(C(=O)Nc2ccc(Cl)cc2)cc1	i
COc1ccc(C(=O)N2CC[C@@H](CC(=O)O)[C@@H](CCN3CCN(c4cccc(C(F)(F)F)c4)CC3)C2)cc1	i
CC1=C(C(=O)Nc2ccc(Cl)cc2)C(c2ccc([N+](=O)[O-])cc2)n2ncnc2N1 (configuration not stated)	i
Cc1ccn2c(NC(=O)C(C)C)c(-c3ccc(F)cc3)nc2c1	i
Cc1cc(NS(=O)(=O)c2ccc(NC(=O)COc3ccccc3[N+](=O)[O-])cc2)nc(C)n1	i
COc1cccc(C2=NN(C(=O)Cc3ccc([N+](=O)[O-])cc3)C(O)(C(F)(F)F)C2)c1 (configuration not stated)	i
SMILES	ST2 inh
Cc1cccc(C2=N/C(=C\c3c(F)cccc3Cl)C(=O)O2)c1	i
Cc1ccc(C(=O)N2CCc3c(c(C(=O)N4CCNC(=O)C4)nn3CCCc3ccccc3)C2)s1	30.0%*
O=C(Nc1ccc(-c2nc3ccccc3s2)cc1)C(F)(F)F	i
O=C(c1n[nH]c2c1CCC2)N1CCc2c(c(C(=O)N3CCOCC3)nn2CCCc2ccccc2)C1	i
CC(C)OC(=O)c1c(NC(=O)CSc2ncccn2)sc2c1CCCC2	i
O=C([C@H]1CCCO1)N1CCc2nnc(CCc3ccccc3)n2CC1	i
CC1CCCCN1CCCNC(=O)C1CC(=O)N(c2ccc(F)c(Cl)c2)C1 (configuration not stated)	i
CN(C)CCC1CN(C(=O)C2CCC2)CCO1 (configuration not stated)	i
CC(C)(C)c1ccc2c(c1)CN(C(C)(C)C)CO2	i
N#CC1=C(N)Oc2n[nH]c(-c3ccc4c(c3)OCO4)c2C1c1c(F)cccc1Cl (configuration not stated)	i
CCc1cc(-c2c(F)cccc2OC)ccc1NC(C)=O	i
CCOCCCNC(=O)c1nn(-c2ccc(OC)cc2)c(=O)c2c1c1ccccc1n2C	i
Cc1ccc(NC2=NC3CS(=O)(=O)CC3S2)cc1 (configuration not stated)	i
C=CCn1c(C)csc1=Nc1ccc(S(=O)(=O)Nc2nc(C)cc(C)n2)cc1	i
C[C@@H]1C(=O)O[C@H]2[C@H]1CC[C@@]1(C)Cc3sc(Nc4ccc(C(=O)O)cc4)nc3[C@@H](C)[C@H]21	85.0%*
CCN(CC)CCCNC(=O)CN1C(=O)/C(=C\c2ccc(Cl)cc2)Sc2ccccc21	i
Brc1ccc(Nc2nc(-c3ccccn3)cs2)cc1	i
O=C(Nc1ccccn1)c1ccc2c(c1)C(=O)N(c1cccc([N+](=O)[O-])c1)C2=O	30.0%*
Cn1c(C2CCC2)nc2cc(C(=O)N3CCc4sccc4C3)cc(NC(=O)C3CCCO3)c21 (configuration not stated)	i
CC(=O)Nc1ccc(NC(=O)NC2(c3ccccc3)CC2)cc1	i
C=CCOc1ccc(C(=O)N2CCOCC2)cc1	31.0%*
Cc1csc(NC(=O)CCCc2nc3cccnc3n2Cc2ccc(F)cc2)n1	i
COc1ccccc1N1C(=O)CC(N2CCN(c3ccc(F)cc3)CC2)C1=O (configuration not stated)	i
CC(C)(C)c1ccc(S(=O)(=O)N=C2C=CC(=O)c3ccccc32)cc1	44.0%*
Cc1ccc(CN(CCN(C)C)C(=O)c2c[nH]c(=O)cn2)s1	i
SMILES	ST2 inh
CC1(C)C(=O)OC(/C(Br)=C/c2ccccc2)C(C)(C)C1=O (configuration not stated)	i
Cc1ccc(F)c(-c2ncccc2NC(=O)C(C)C)c1	i
CC1CCCCN1CCNC(=O)c1ccc2c(c1)NC(=O)CS2 (configuration not stated)	i
Cc1ccc2nc(-c3c[nH]c4ccccc34)c(NC3CCCC3)n2c1	i
CCc1ccc(S(=O)(=O)N=C2C=CC(=O)c3ccccc32)cc1	49.0%*
CCN1C(=O)N(CCCc2cccnc2)C(=O)C12CCN(Cc1cnc(-c3ccccc3)s1)CC2	i
CCOc1ccccc1C1C(C(=O)OCCSCC)=C(C)NC2=C1C(=O)CC(C)(C)C2 (configuration not stated)	i
Cc1ccc(-n2c(SCC(=O)Nc3nnc(C)s3)nc3c(c2=O)SCC3)cc1	i
CCOc1ccc(C(=O)Nc2cccc(NC(=O)C(C)C)c2)cc1[N+](=O)[O-]	i
O=[N+]([O-])c1ccc(C2Nc3cc(Cl)cc(Cl)c3C3C=CCC32)cc1 (configuration not stated)	32.0%*
Cc1cccc(/C=C2\N=C(c3ccccc3[N+](=O)[O-])OC2=O)c1	i
CS(=O)(=O)c1ccc(CN2C[C@H](O)C[C@H]2c2nc(-c3ccc(F)cc3)no2)cc1	i
O=C1NC2=C(C(=O)c3ccccc32)C(c2ccccc2)N1 (configuration not stated)	i
COc1ccc(-n2nc3ccc(NC(=O)c4ccc(OC)c(Cl)c4)cc3n2)cc1	33.0%*
C=Cc1ccc(C(=O)N(C)CC2CCCN(CCc3ccccc3C)C2)cc1 (configuration not stated)	i
Cc1ccc(OCC(=O)Nc2nnc(C(C)C)s2)c(C(C)(C)C)c1	i
O=[N+]([O-])c1ccccc1S(=O)(=O)NCc1ccc2c(c1)OCO2	i
COc1cccc2c1NC(C)(C)C=C2C	46.0%*
CC(=O)N1c2ccccc2NC2=C(C(=O)CCC2)C1c1ccco1 (configuration not stated)	i
O=C1CC(c2cccs2)CC2=C1C(c1cccc([N+](=O)[O-])c1)Nc1ccccc1N2 (configuration not stated)	i

Screens deposited in PubChem by Paczesny and Yang Labs, IUPUI and University of Michigan.
